Results taken from PubChem BioAssay AID449739 (Vanderbilt High Throughput Screening Facility, 2010).
About 4,200 (4.2%) of roughly 100,000 compounds were called active. The sample holds actives, similar compounds and a random draw of the others, so the mix is not that of the screen.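 How the source made its calls: active means single-dose well whose peak fluorescence ratio is a statistical outlier from its plate by either plate-standardised score or position-corrected B-score; inactive means the rest.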

molecular target: Voltage-dependent T-type calcium channel subunit alpha-1H (Homo sapiens) (UniProt O95180); assay: Cav3.2 calcium influx blockers – cell-based, Fluo-4 calcium fluorescence, FDSS, MLSMR library, primary screen (AID 449739); settings: Cav3.2-expressing cells, at 10 µM, stronger effect = lower value
Sequence (O95180 whole entry, looked up): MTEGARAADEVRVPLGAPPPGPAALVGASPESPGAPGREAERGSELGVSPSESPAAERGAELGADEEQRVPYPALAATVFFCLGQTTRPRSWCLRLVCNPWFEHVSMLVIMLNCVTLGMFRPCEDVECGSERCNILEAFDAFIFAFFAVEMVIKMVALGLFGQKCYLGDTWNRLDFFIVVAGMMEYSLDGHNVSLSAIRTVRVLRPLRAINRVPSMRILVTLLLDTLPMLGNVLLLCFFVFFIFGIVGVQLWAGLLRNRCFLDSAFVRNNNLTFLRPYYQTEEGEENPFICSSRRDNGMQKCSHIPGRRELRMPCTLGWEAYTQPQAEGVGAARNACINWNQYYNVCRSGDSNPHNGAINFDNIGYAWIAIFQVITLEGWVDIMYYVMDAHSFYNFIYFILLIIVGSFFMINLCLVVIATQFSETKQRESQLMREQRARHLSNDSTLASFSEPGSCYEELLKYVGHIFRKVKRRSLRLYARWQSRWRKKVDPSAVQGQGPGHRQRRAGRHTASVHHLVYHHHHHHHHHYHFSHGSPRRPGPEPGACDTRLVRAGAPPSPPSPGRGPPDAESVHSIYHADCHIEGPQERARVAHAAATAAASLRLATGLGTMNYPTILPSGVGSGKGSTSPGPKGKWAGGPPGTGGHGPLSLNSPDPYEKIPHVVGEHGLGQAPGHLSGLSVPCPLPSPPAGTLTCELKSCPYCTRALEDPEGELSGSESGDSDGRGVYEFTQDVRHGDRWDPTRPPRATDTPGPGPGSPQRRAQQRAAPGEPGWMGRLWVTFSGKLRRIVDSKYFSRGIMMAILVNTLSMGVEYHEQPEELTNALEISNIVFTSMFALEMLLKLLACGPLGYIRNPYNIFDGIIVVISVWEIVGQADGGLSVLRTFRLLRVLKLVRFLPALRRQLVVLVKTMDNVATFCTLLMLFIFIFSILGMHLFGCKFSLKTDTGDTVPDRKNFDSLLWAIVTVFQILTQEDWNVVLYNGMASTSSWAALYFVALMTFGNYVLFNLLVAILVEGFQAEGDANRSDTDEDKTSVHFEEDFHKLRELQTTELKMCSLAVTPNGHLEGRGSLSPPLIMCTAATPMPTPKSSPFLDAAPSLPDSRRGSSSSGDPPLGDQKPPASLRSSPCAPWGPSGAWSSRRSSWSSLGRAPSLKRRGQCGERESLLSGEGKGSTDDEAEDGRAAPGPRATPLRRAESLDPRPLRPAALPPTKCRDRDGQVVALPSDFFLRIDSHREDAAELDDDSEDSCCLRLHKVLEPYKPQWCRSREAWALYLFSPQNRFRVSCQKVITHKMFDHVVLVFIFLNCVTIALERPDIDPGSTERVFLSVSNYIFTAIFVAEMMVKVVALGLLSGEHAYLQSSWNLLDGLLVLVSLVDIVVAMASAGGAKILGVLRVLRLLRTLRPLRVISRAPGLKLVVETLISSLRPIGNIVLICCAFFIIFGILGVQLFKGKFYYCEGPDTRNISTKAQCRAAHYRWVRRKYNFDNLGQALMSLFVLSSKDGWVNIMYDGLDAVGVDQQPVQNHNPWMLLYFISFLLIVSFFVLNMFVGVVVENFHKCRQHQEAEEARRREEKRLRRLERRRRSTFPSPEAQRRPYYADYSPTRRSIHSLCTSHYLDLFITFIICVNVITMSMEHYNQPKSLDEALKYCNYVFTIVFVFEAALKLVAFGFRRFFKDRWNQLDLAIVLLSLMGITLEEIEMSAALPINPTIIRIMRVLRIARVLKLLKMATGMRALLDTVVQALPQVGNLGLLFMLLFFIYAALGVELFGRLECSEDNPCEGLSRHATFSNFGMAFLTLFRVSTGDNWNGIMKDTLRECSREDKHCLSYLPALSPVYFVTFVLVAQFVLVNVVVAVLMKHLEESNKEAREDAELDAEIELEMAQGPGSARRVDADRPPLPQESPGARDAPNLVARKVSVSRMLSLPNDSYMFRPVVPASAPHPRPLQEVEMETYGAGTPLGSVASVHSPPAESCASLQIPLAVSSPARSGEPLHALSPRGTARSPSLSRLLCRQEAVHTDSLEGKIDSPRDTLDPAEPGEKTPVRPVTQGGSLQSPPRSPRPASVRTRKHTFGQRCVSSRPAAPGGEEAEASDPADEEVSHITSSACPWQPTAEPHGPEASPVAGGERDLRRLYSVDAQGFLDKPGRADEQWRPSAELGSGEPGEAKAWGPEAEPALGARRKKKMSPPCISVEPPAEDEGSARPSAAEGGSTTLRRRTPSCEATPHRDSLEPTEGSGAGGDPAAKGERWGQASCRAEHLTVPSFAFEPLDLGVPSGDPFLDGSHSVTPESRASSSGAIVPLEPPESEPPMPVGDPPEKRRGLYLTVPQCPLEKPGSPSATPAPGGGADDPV

B-score, active:
Cc1nc2c(C(=O)NCc3ccc4c(c3)OCO4)c[nH]n2c(=O)c1Cc1ccccc1F -5.22
N#Cc1nc(Cc2cccc3ccccc23)oc1NCc1ccc2c(c1)OCO2 -7.29
CCCCCCc1cc2cc(-c3nnc(-c4ccccc4)o3)c(=O)oc2cc1O -8.89
COc1ccc(C(C(O)C(=O)c2c[nH]c3ccccc23)N2CCN(c3ccccc3)CC2)cc1 (configuration not stated) -6.38
COc1ccc(Cl)cc1NC(=O)CN(C)C(=O)CNC(=O)C12CC3CC(CC(C3)C1)C2 -3.51
Cc1ccnc(N2CCN(C(=O)CSc3nc4ccccc4nc3N3CCCCC3)CC2)c1 -7.43
COc1ccccc1N1CCN(CCCCOc2ccc(F)cc2)CC1 -5.88
CCOC(=O)c1cc2n(c1N)-c1ccccc1C2=O -9.74
CSc1nc(N(C)NC(=O)c2cccc(C)c2)c2ccccc2n1 -7.16
O=C(/C=C/c1ccccc1)N/C(=C/c1ccccc1)C(=O)Nc1ccccc1O -8.64
Cc1ccc(CN(N=Nc2nonc2N)c2nonc2N)c(C)c1 -6.83
COC(=O)C1=C(C)N(C)C(C)=C(C(=O)OC)C1c1cccc(Br)c1 -4.38
CCOC(=O)C1=C(CN2CCc3ccccc32)NC(=O)NC1c1ccc(Cl)cc1 (configuration not stated) -5.78
O=C(Nc1cccc(NC(=O)N2CCN(c3ccccc3)CC2)c1)N1CCN(c2ccccc2)CC1 -6.86
CCOc1ccc(C(C)C)cc1S(=O)(=O)n1nc(C)cc1C -4.23
Oc1ccc2ccc3cccc[n+]3c2c1 -10
c1ccc(CSc2nnc(-c3ccco3)n2Cc2ccccc2)cc1 -4.26
O=C(NCc1ccccc1)[C@H]1C[C@@H]1[C@H](NP(=O)(c1ccccc1)c1ccccc1)c1ccccc1 -4.19
CC(Sc1nc2ccccc2c(=O)n1Cc1ccco1)C(=O)c1ccccc1 (configuration not stated) -4.25

B-score, inactive:
O=C(c1ccc(F)cc1)c1c[nH]c(C(=O)NCc2cccnc2)c1 1.02
CC(C)C(NS(=O)(=O)c1cccs1)C(=O)Nc1nc(C(C)(C)C)cs1 (configuration not stated) -3.54
CC(=O)Nc1ccn(Cc2c(F)cccc2Cl)n1 -0.881
C=CCCN(Cc1ccccc1)S(=O)(=O)c1ccccc1Br 0.0805
O=C(COc1ccc2c(C(F)(F)F)cc(=O)oc2c1)Nc1ccc2c(c1)OCCO2 -0.232
Cc1c(NC(=O)CCCOc2ccccc2)cccc1[N+](=O)[O-] -0.161
CC1=NN(Cc2ccccc2)C(=O)/C1=C/c1ccc(N(C)C)cc1 -2.13
O=C(Nc1ccccc1)N1CCN(Cc2ccccc2)CC1 0.4
COC(=O)c1sccc1N/N=C(\C)c1ccc(F)c(Cl)c1 -0.109
COc1cccc(N2CCN(C(=O)Nc3ccc4c(c3)NC(=O)CO4)CC2)c1 -0.0474
CCn1c(COc2ccc(OC)cc2)nnc1SCC(=O)Nc1cc(OC)ccc1OC -0.694
CC/C=C/C(=O)N1CC2(CC(c3cccc(NC(=O)CC)c3)=NO2)C[C@H]1C(N)=O (some centres not stated) 0.223
CC(=O)NS(=O)(=O)c1ccc(NC(=O)/C=C/c2ccccc2Cl)cc1 -1.8
CC(C)(C)c1ccc(C(=O)NNC(=O)Cc2ccccc2)cc1 0.185
Cc1ccccc1OC/C(O)=C(\C#N)c1nc2ccccc2[nH]1 -0.71
C#CCOCCOCCOCCNc1nc(N2CCN(C(=O)[C@H](CCC(=O)O)n3cc(C(N)CO)nn3)CC2)nc(N2CCN(C(=O)[C@H](Cc3ccc(O)cc3)n3cc(C(N)[C@H](C)CC)nn3)CC2)n1 (some centres not stated) -0.353
CCOC(=O)CN1C(=O)C(=O)c2cc(C)ccc21 0.0584
CN1CCN(S(=O)(=O)c2ccc(N3CCN(S(=O)(=O)c4cccs4)CC3)nc2)CC1 1.73
OCCCN1c2ccccc2Nc2nnc(-c3ccccc3)cc21 0.492
C/C(=N\NS(=O)(=O)c1cccc([N+](=O)[O-])c1)c1cc2ccccc2o1 -0.824
CCCC(=O)Nc1c(O)c2ccccc2[nH]c1=O -0.361
COC(=O)CCCC1=CC2=CC(=O)C(C)(OC(=O)c3cccs3)C(=O)C2=CN1c1cccc(C#N)c1 (configuration not stated) 0.181
C=CCOC(=O)C1=C[C@H](c2ccc(Br)cc2)C[C@H](OCCCCO)O1 -0.545
Cc1ccccc1NC(=S)Nc1cccc([N+](=O)[O-])c1 -0.107
CN1/C(=c2/s/c(=C3/C(=O)N(c4ccccc4)NC3=Nc3ccccc3)n(C)c2=O)C(C)(C)c2ccccc21 -2.19
Cc1nc(C)c(C(=O)N(c2ccc(C)c(C)c2)C(C(=O)NCc2ccco2)c2ccccc2)s1 (configuration not stated) -0.655
N=c1ccn(CC(=O)NC(N)=O)c2ccccc12 1.07
CC(=O)c1cnc(SCCN2C(=O)c3ccccc3C2=O)nc1C -0.173
CCOC(=O)Nc1ccccc1N1C(=O)c2ccccc2C1=O 0.477
CCOC(=O)c1cc2n(c1C)-c1ccccc1C2=O -0.985
CN(NC(=O)c1ccccc1)c1nc2ccccc2nc1C(F)(F)F -0.171
COc1ccc(C(=O)NN(C)c2nc(-c3ccccc3)cc(C)c2S(C)(=O)=O)cc1 1.17
CCc1ccccc1NC(=O)/C(=C/c1ccccc1)c1ccccc1 -4.21
O=C(/C=C/c1ccccc1)c1ccccc1O 0.49
COC(=O)c1c(-c2ccsc2)oc2ccc(-c3cc(OC)c(OC)c(OC)c3)cc12 -0.846
CCO[C@@H]1OC(C(=O)N2CCOCC2)=C[C@H](C)[C@H]1CCCO 0.155
Cc1ccc(NC(=O)N2CCSc3ccccc32)cc1 -0.746
c1ccc(COc2ccccc2CNCc2cccnc2)cc1 -0.314
CC1(C)CC(=O)C(C=NCCN2CCN(C(=S)Nc3cccc(Cl)c3)CC2)=C(O)C1 -0.563
Cc1ccc(C)c(CSc2nc(-c3ccco3)nc3c2c(=O)n(C)c(=O)n3C)c1 -0.668
COc1ccc(CNC(=O)C2CC(c3ccc(C(F)(F)F)cc3)=NO2)cc1 (configuration not stated) -2.34
O=C(C1=C[C@H](c2coc3ccccc3c2=O)C[C@H](OCc2ccc(CO)cc2)O1)N1CCN(Cc2ccccc2)CC1 -1.94
O=C1NC[C@@H](Cc2ccc(O)cc2)N(CCc2cccc(F)c2)C1=O -1.22
CCN1C(=O)N[C@@H](c2ccccc2)C(C(=O)OC)=C1C -0.116
COCCN1C(=O)N[C@@H](c2ccccc2)C(C(=O)OC)=C1C 0.0333
CCc1ccc(/C=N/NC(=O)c2ccc(OC3CCCC3)cc2)s1 -0.109
CCOC(=O)C1=C(CN2CCc3ccccc32)NC(=O)NC1c1cccc([N+](=O)[O-])c1 (configuration not stated) -1.81
CCOC(=O)C1=C(CN2CCc3ccccc32)NC(=O)NC1c1cc(C)ccc1C (configuration not stated) 0.647
COc1ccc(CN2[C@@H](CC(=O)O)c3cc(F)ccc3S2(=O)=O)cc1 -2.11
CC(=O)c1ccc(Cc2ncc(C(F)(F)F)cc2Cl)s1 -0.288
CCOC(=O)COc1ccc(Cl)cc1C1NC(=O)NC(C)=C1C(C)=O (configuration not stated) 0.0116
Cc1cccc(N2CCN(C(c3ccc(N(C)C)cc3)c3nnnn3C(C)(C)C)CC2)c1C (configuration not stated) -3.44
O=C(Cc1ccccc1)N/N=C/c1ccc(Cl)cc1Cl -0.673
NC(=O)C1=C[C@@H](c2ccc3c(c2)OCO3)C[C@@H](OCCCCO)O1 0.476
COc1ccc(/C=C/C(=O)Nc2c(C)nn(C)c2C)cc1COc1ccc(Br)cc1 -1.13
Fc1ccccc1COc1ccccc1CNCc1ccncc1 0.584
COc1cccc(NC(=O)c2ccccc2SC)c1 0.424
Cc1nc(SCC(=O)c2ccccc2)c([N+](=O)[O-])[nH]1 0.184
Cc1cc(C)c2nc(NC(=O)c3ccc4c(c3)OCO4)sc2c1 0.981
COc1ccccc1N(C)S(=O)(=O)c1ccc(C(=O)N2CCC(C(N)=O)CC2)cc1 -0.0467
CCOc1c2ccc(C(=O)NCc3ccc4c(c3)OCO4)cc2nn1C 0.329
CCOC(=O)c1ccccc1NC(=O)c1c(N)n(C)c(=O)[nH]c1=O 1.01
COc1ccc(Cl)cc1NC(=O)c1oc(C)nc1C -0.339
CCNC(=O)c1c(O)c2cccc3c2n(c1=O)CC3 -0.155
COCCNC(=O)c1onc(CSc2cccc(C)c2)c1C(=O)O 1.46
Cc1ccc(CNC(=O)c2ccccc2CCc2ccccc2)cc1 0.145
COc1ccc(NC(=S)N2N=CCC2c2ccccc2)cc1 (configuration not stated) 0.319
Cc1occc1C(=O)NNC(=S)NCC(C)C -0.334
O=C(NCC1CC1)c1onc(CSc2ccccc2)c1C(=O)NCC1CC1 -1.14
N#Cc1ccc(Oc2cc(C(F)(F)F)nc(-c3ccccn3)n2)cc1 -0.0658
COc1cc([C@H](Cc2ccccc2)NC(C)=O)oc(=O)c1 -0.786
COc1ccc(C(=O)Nc2nc(-c3ccc(OC)cc3)c(-c3ccc([N+](=O)[O-])cc3)s2)cc1 -2.13
COC(=O)c1cc(Cl)c(NC(=O)c2ccco2)cc1OC -0.41
